# Measured values reported in ChEMBL document CHEMBL3988442, “University of Dundee, Small-Polar-MMV Screening Library” (2021).
# Assays:
# [1] = biological target: T1, Aspartate--tRNA(Asp/Asn) ligase (Mycobacterium tuberculosis (strain ATCC 25618 / H37Rv)) (UniProt P9WFW3); test: Assay for Asp RNA synthetase-1 from Mycobacterium tuberculosis; format: functional; design: scale not given: direction of the effect not stated beside the values; conditions: 30 µM; also: in the data most compounds retested in dose-response had high values
# T1 sequence (whole entry): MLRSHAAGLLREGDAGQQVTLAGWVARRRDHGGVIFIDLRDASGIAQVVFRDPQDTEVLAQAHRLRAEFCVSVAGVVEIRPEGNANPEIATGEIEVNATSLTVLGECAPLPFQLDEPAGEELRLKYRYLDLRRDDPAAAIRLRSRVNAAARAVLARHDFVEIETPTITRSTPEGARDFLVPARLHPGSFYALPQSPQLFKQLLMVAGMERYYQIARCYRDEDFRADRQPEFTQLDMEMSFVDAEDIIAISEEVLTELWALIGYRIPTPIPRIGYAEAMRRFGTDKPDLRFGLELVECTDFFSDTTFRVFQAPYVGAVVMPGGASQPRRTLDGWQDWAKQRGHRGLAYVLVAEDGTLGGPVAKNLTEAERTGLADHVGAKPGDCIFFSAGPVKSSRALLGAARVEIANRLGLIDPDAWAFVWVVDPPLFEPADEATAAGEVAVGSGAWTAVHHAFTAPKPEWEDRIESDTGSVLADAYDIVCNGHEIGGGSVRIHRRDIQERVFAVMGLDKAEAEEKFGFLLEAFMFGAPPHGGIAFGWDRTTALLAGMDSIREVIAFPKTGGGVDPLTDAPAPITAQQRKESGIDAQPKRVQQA
# [2] = biological target: Shiga toxin 2 (Escherichia coli O157:H7) (UniProt P09385+P09386); test: E. coli 0.157:H7 Shiga Toxin SOP - stx2 screening assay; format: functional; design: scale not given: direction of the effect not stated beside the values; conditions: 30 µM
SMILES,Percent Effect [1],Percent Effect [2]
O=C(c1ccc(F)cc1)N1CCN2C[C@H](OCc3ccccn3)C[C@H]2C1,-1.3%,10.7%
O=C(CSC1=NS(=O)(=O)c2cc(F)ccc2N1)Nc1cccc(Cl)c1,4.04%,-1.14%
Cc1occc1C(=O)N1CCc2c(COCC3CC3)cncc2C1,-0.443%,-11.9%
CCOCCN1CCN(Cc2nnc(C3CC3)o2)CC1CC (centres undefined),1.06%,-12.2%
Cc1[nH]ccc1C(=O)N1CCC(c2nnc(Cn3ccnc3)n2C)CC1,-1.28%,-20.6%
Cc1nsc(NC(=O)N2CCC(C(C)(C)O)CC2)n1,0.0141%,-27.4%
CNC(=O)CN1CCC(NC(=O)N(C)Cc2cc(C)on2)CC1,-6.28%,19%
CCCc1noc(CN2CCCC2c2c(C)nn(C)c2OC)n1 (centres undefined),-5.33%,4.3%
CCn1cc(CN2CC3CCCN3C[C@H]2C)c(C)n1 (some centres undefined),1.26%,-7.87%
Cc1nc(C2CCCN(C(=O)Cn3ccccc3=O)C2)no1 (centres undefined),-1.54%,25.3%
CCS(=O)(=O)N1Cc2nccn2CC(Cn2nc(C)nc2C)C1 (centres undefined),0.776%,6.38%
COC(=O)c1cc(C(=O)N2CCCCCC2)n(-c2ccccc2)n1,-0.856%,30.9%
Cc1nc(NCCc2ccc(Cl)cc2)cc(C(=O)N2CCOCC2)n1,12.1%,-64.7%
O=C(NCCn1ccnc1)N1CCN(Cc2cccs2)CC1,0.0694%,-34.2%
Cc1ccc2c(ccn2CC(=O)NC[C@@H]2CCCN3CCCC[C@H]23)c1,2.12%,-7.12%
Cc1cnn(C2CCCN(C(=O)CCCNc3ncccn3)C2)c1 (centres undefined),1.18%,20.6%
N#CCSCCCN1CCN(C(=O)c2ccc(Cl)cc2)CC1,0.593%,-35.2%
Cc1ccc(C(O)CNCCn2cccn2)cc1C (centres undefined),-5.54%,2.86%
Cc1cnn(CC2CCCCN2Cc2noc(C3CC3)n2)c1 (centres undefined),-2.57%,26.8%
Cc1ccn(-c2ccccc2NCc2cccnc2C)n1,-3.62%,0.821%
CN(Cc1ccc(N2CCCCC2)cc1)Cc1noc(C(C)(C)C)n1,1.93%,-7.66%
CC(=O)N1CCC2(CCN(C(=O)c3ccc(C)c(C(F)(F)F)c3)CC2)C1,17.3%,-10.7%
CC(=O)c1c(F)cccc1N1CCC(Cc2cccnc2)CC1,0.661%,-24.5%
Nc1nccc(-c2c[nH]nc2C2CCCCC2)n1,6.92%,-26.9%
Cc1cc(CN(Cc2cccs2)CC2CCCO2)no1 (centres undefined),1.32%,12.5%
Cc1cc(C(=O)NCCN2CCCC(C)C2)nn1C (centres undefined),-4.16%,11.8%

SMILES,Percent Effect [1],Percent Effect [2]
NC(=O)c1cccc(CC2CCN(C(=O)CCCN3CCOCC3)C2)c1 (centres undefined),6.21%,-6.5%
Cc1ccc(F)cc1S(=O)(=O)NCc1cccnc1N(C)C,4.75%,-16.9%
Cc1noc(C(C)C)c1C(=O)NCC(c1cccc(F)c1)N(C)C (centres undefined),-4.05%,8.91%
COc1cc(C)ccc1OCCC(=O)N1CCCC1Cn1cccn1 (centres undefined),2%,12.8%
Cn1cc(CN2C[C@@H]3COC[C@]3(C(=O)NCc3ccccn3)C2)cn1,3.06%,-15%
Cc1nc(CN2CCN(C(=O)COCc3ccccc3)CC2)no1,-0.353%,-1.66%
O=C(NC1CCCC1)[C@@H]1CN(Cc2nccs2)C[C@H]2OCC[C@H]21,4.4%,-7.97%
CC(C)Oc1ccccc1CNC(=O)N1CCC(n2cncn2)CC1,-5.72%,-31.1%
COc1ccc(OC)c(C2C3=C(COC3=O)Nc3[nH]nc(C)c32)c1 (centres undefined),-2.76%,-22.3%
O=C(CN1CCCS1(=O)=O)NCCOc1ccc2c(c1)CCC2,-5.23%,9.97%
Cc1cnn(CC2CCCN2C(=O)c2cc3ccccc3[nH]2)c1 (centres undefined),1.27%,14.6%
COc1cc(CC(O)CO)c(OC)c2c1OCO2 (centres undefined),-3.19%,-10.5%
O=C(Cn1nc(-c2cccs2)ccc1=O)N1CCCCCC1,1.6%,-0.139%
CC(NC(=O)CN(C)S(C)(=O)=O)c1nnc2n1CCCCC2 (centres undefined),5%,-25.1%
Cc1nn(C)c(N2CCOCC2)c1CNCc1ccc(Cl)s1,5.1%,27.1%
Clc1ccc(CN2CCCC(Cn3cncn3)C2)c2ncccc12 (centres undefined),2.62%,-50.6%
O=c1ccc(-c2cccs2)nn1CN1CCCCCC1,-1.83%,-4.33%
CCN1CCN(CC(O)c2ccc(F)cc2)CC1 (centres undefined),-6.48%,19.4%
O=C(Cn1cc(I)cn1)Nc1cccnc1,1.95%,-36.6%
COc1ccc(CNCCc2cc(F)cc3c2OCOC3)cc1O,3.65%,-23.1%
CSc1ccsc1C(=O)N1CCN(CC(C)(C)O)CC1,2.72%,-13.5%
Cn1cnc(S(=O)(=O)NCCN2CCCCCC2=O)c1Cl,-1.7%,17.3%
O=C(c1cc[nH]n1)N1CCCC1C1CCN(Cc2ccccc2)CC1 (centres undefined),6.59%,-28.1%
COc1c(C2CCCN2C(=O)Cc2c(C)noc2C)c(C)nn1C (centres undefined),-3.25%,6.14%
CC(CNC(=O)c1ccc(Cl)cc1I)N1CCCC1 (centres undefined),-0.881%,-18.5%
CN(Cc1nc(C2CC2)no1)C1CCCN(c2cccnn2)C1 (centres undefined),-4.8%,0.986%
